Results from PubChem BioAssay (NCI).
The panel holds about 83,000 compounds, 20% with a hit somewhere; the sample as a whole holds those more often.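 Each cell line was grown in a 96-well plate and treated with one concentration of compound for 48 hours. Values below 10 were considered active.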 Active and inactive are the calls of the source.

Experiments:
Test in all cases: NCI-60 one-dose screen, 48 h (100 = growth as untreated, 0 = no growth, -100 = all killed)
Settings in all cases: 10 µM unless noted
HCT-15 colon = test system: HCT-15 colon
HT29 colon = test system: HT29 colon
SNB-75 CNS = test system: SNB-75 CNS
SNB-19 CNS = test system: SNB-19 CNS
U251 CNS = test system: U251 CNS
PC-3 prostate = test system: PC-3 prostate
SK-MEL-5 melanoma = test system: SK-MEL-5 melanoma
UACC-62 melanoma = test system: UACC-62 melanoma
LOX IMVI melanoma = test system: LOX IMVI melanoma
SK-MEL-28 melanoma = test system: SK-MEL-28 melanoma
SK-MEL-2 melanoma = test system: SK-MEL-2 melanoma
EKVX NSCLC = test system: EKVX NSCLC
SN12C renal = test system: SN12C renal
UO-31 renal = test system: UO-31 renal
TK-10 renal = test system: TK-10 renal
ACHN renal = test system: ACHN renal
CAKI-1 renal = test system: CAKI-1 renal
CCRF-CEM leukemia = test system: CCRF-CEM leukemia
MOLT-4 leukemia = test system: MOLT-4 leukemia

Measured: growth

c1ccc(-c2c(-c3ccccc3)[n+](Cc3ccc4ccccc4c3)c(-c3cccc4ccccc34)n2Cc2ccc3ccccc3c2)cc1
active: HCT-15 colon -52.9% | HT29 colon -49.7% | SNB-75 CNS -57.9% | SNB-19 CNS -68.9% | U251 CNS -94.9% | PC-3 prostate -60.8% | SK-MEL-5 melanoma -98.4% | UACC-62 melanoma -64.8% | LOX IMVI melanoma -98.9% | SK-MEL-28 melanoma -71.8% | SK-MEL-2 melanoma -77.9% | EKVX NSCLC -10.9% | SN12C renal -81.6% | UO-31 renal -93.5% | TK-10 renal -78% | ACHN renal -100% | CAKI-1 renal -97.2% | CCRF-CEM leukemia 1.74% | MOLT-4 leukemia -25.8%

O=S(=O)(NCCNc1nccc(-c2c(-c3cccc(F)c3)nc3sccn23)n1)c1ccc(Br)cc1
inactive: HCT-15 colon 29.2% | HT29 colon 28.2% | SNB-75 CNS 75.3% | SNB-19 CNS 59.3% | U251 CNS 53.4% | PC-3 prostate 51% | SK-MEL-5 melanoma 31.5% | UACC-62 melanoma 35.8% | LOX IMVI melanoma 38.5% | SK-MEL-28 melanoma 69.1% | SK-MEL-2 melanoma 71.7% | EKVX NSCLC 59.5% | SN12C renal 42.9% | UO-31 renal 21.2% | TK-10 renal 68.8% | ACHN renal 30.2% | CAKI-1 renal 35.1% | CCRF-CEM leukemia 51% | MOLT-4 leukemia 35.7%

Cc1ccc(-c2[nH][nH]c(=O)c2-c2nc3ccccc3s2)cc1
inactive: HCT-15 colon 99.1% | HT29 colon 104% | SNB-75 CNS 79.4% | SNB-19 CNS 97.9% | U251 CNS 103% | PC-3 prostate 96.9% | SK-MEL-5 melanoma 102% | UACC-62 melanoma 95.9% | LOX IMVI melanoma 95.7% | SK-MEL-28 melanoma 111% | SK-MEL-2 melanoma 108% | EKVX NSCLC 97.4% | SN12C renal 98.7% | UO-31 renal 78.7% | TK-10 renal 107% | ACHN renal 97.3% | CAKI-1 renal 88.7% | CCRF-CEM leukemia 93.3% | MOLT-4 leukemia 100%

O=C(Nc1ccccc1)Nc1ccc2cc3ccc(NC(=O)Nc4ccccc4)cc3nc2c1
inactive: HCT-15 colon 93.9% | PC-3 prostate 51.5% | SK-MEL-5 melanoma 83% | UACC-62 melanoma 18.7% | SK-MEL-2 melanoma 55.5% | EKVX NSCLC 86.6% | UO-31 renal 89.9% | TK-10 renal 114% | ACHN renal 92% | CAKI-1 renal 80.3%
active: HT29 colon 4.81% | SNB-75 CNS -0.331% | SNB-19 CNS -27.5% | U251 CNS -39.3% | LOX IMVI melanoma -52.8% | SK-MEL-28 melanoma -13.4% | SN12C renal -26.5% | CCRF-CEM leukemia 0.957% | MOLT-4 leukemia -27.6%

COc1cc(/C(C)=C(\c2ccc(Cl)cc2)c2ccc(OCCN3CCCC3)cc2)ccc1F
inactive: SNB-75 CNS 84.2% | SNB-19 CNS 79.8% | U251 CNS 46.1% | PC-3 prostate 53% | SK-MEL-5 melanoma 49.9% | UACC-62 melanoma 58% | LOX IMVI melanoma 46% | SK-MEL-28 melanoma 69.3% | SK-MEL-2 melanoma 98.8% | EKVX NSCLC 74% | SN12C renal 70.2% | UO-31 renal 39.7% | TK-10 renal 69.3% | ACHN renal 83.1% | CAKI-1 renal 65.2% | CCRF-CEM leukemia 37.6% | MOLT-4 leukemia 32.6%
active: HCT-15 colon 7.9% | HT29 colon 8.92%

CCN(CC)CCn1c(=O)c2cc(OC)c(OC)cc2c2ccc3cc4c(cc3c21)OCO4
inactive: HCT-15 colon 54.7% | HT29 colon 17.1% | SNB-75 CNS 47.9% | SNB-19 CNS 27.1% | U251 CNS 22.7% | PC-3 prostate 48% | SK-MEL-5 melanoma 36.1% | UACC-62 melanoma 16.8% | SK-MEL-28 melanoma 53.4% | SK-MEL-2 melanoma 93.2% | EKVX NSCLC 83.9% | SN12C renal 32.9% | UO-31 renal 22.8% | TK-10 renal 67.6% | ACHN renal 10.2% | CAKI-1 renal 17.3%
active: LOX IMVI melanoma -42.2% | CCRF-CEM leukemia 2.85% | MOLT-4 leukemia -9.32%

CCCCCCCCCCCCCCCC[N+]1(C)CCN(SN2CC[N+](C)(CCCCCCCCCCCCCCCC)CC2)CC1
inactive: HCT-15 colon 54.2% | HT29 colon 19.7% | SNB-75 CNS 50.3% | SNB-19 CNS 29.3% | U251 CNS 23.2% | PC-3 prostate 33% | SK-MEL-5 melanoma 95.4% | UACC-62 melanoma 72.8% | LOX IMVI melanoma 34.1% | SK-MEL-28 melanoma 98.4% | SK-MEL-2 melanoma 95.9% | EKVX NSCLC 82.3% | SN12C renal 72.5% | UO-31 renal 76.9% | TK-10 renal 53.3% | ACHN renal 66.2% | CAKI-1 renal 43.4% | CCRF-CEM leukemia 48.1% | MOLT-4 leukemia 57.1%

O=S(=O)(NCCNc1nccc(-c2c(-c3cccc(F)c3)nc3sccn23)n1)c1ccc(Cl)cc1
inactive: HCT-15 colon 31.8% | HT29 colon 36% | SNB-75 CNS 78.9% | SNB-19 CNS 66.5% | U251 CNS 55.2% | PC-3 prostate 56.9% | SK-MEL-5 melanoma 36.5% | UACC-62 melanoma 44.3% | LOX IMVI melanoma 43.7% | SK-MEL-28 melanoma 74.7% | SK-MEL-2 melanoma 79.8% | EKVX NSCLC 66.3% | SN12C renal 48.7% | UO-31 renal 23.8% | TK-10 renal 88.5% | ACHN renal 35.7% | CAKI-1 renal 41.1% | CCRF-CEM leukemia 50.4% | MOLT-4 leukemia 46.8%

O=C(CSc1nc2sc3c(c2c(=O)n1-c1ccc(Cl)cc1)CCCC3)Nc1nc(-c2cccc(Br)c2)cs1
inactive: HCT-15 colon 87.8% | HT29 colon 61.7% | SNB-75 CNS 41.7% | SNB-19 CNS 84.8% | U251 CNS 78.8% | PC-3 prostate 57.5% | SK-MEL-5 melanoma 82.8% | UACC-62 melanoma 85.1% | LOX IMVI melanoma 84.3% | SK-MEL-28 melanoma 84.4% | SK-MEL-2 melanoma 97% | EKVX NSCLC 75% | SN12C renal 79.5% | UO-31 renal 74.6% | TK-10 renal 113% | ACHN renal 91.1% | CAKI-1 renal 49% | CCRF-CEM leukemia 87.7% | MOLT-4 leukemia 87.1%

Cn1ccnc1C(=O)/C=C/c1ccc(CC(=O)Nc2ccc(Cl)cc2)cc1
inactive: SNB-75 CNS 11.8% | PC-3 prostate 32.7% | SK-MEL-5 melanoma 33.3% | UACC-62 melanoma 35% | LOX IMVI melanoma 13.1% | SK-MEL-28 melanoma 70.9% | SK-MEL-2 melanoma 89.7% | EKVX NSCLC 40.6% | UO-31 renal 23.3% | TK-10 renal 27% | ACHN renal 49.8% | CAKI-1 renal 34.7%
active: HCT-15 colon 5.48% | HT29 colon 3.03% | SNB-19 CNS 6.66% | U251 CNS 6.28% | SN12C renal 2.21% | CCRF-CEM leukemia 4.18% | MOLT-4 leukemia 5.64%

CC1=C(C(=O)/C=C/c2ccc(N(C)C)cc2)C(c2ccccc2)NC(=S)N1 (centres undefined)
inactive: HCT-15 colon 105% | HT29 colon 102% | SNB-75 CNS 86.9% | SNB-19 CNS 95.1% | U251 CNS 101% | PC-3 prostate 98.3% | SK-MEL-5 melanoma 99.3% | UACC-62 melanoma 94.3% | LOX IMVI melanoma 98.5% | SK-MEL-28 melanoma 110% | SK-MEL-2 melanoma 102% | EKVX NSCLC 97.7% | SN12C renal 96.9% | UO-31 renal 75.4% | TK-10 renal 107% | ACHN renal 100% | CAKI-1 renal 89.8% | CCRF-CEM leukemia 108% | MOLT-4 leukemia 101%

CCC(CC)NCC(C)(C)O
inactive: HCT-15 colon 101% | HT29 colon 108% | SNB-75 CNS 98.1% | SNB-19 CNS 94.6% | U251 CNS 103% | PC-3 prostate 89.9% | SK-MEL-5 melanoma 110% | UACC-62 melanoma 94.4% | LOX IMVI melanoma 101% | SK-MEL-28 melanoma 115% | SK-MEL-2 melanoma 110% | EKVX NSCLC 102% | SN12C renal 97.9% | UO-31 renal 88.2% | TK-10 renal 109% | ACHN renal 102% | CAKI-1 renal 89.5% | CCRF-CEM leukemia 100% | MOLT-4 leukemia 103%

Brc1ccc(Nc2csc(-c3ccccn3)n2)cc1
inactive: HCT-15 colon 67.4% | HT29 colon 81.4% | SNB-75 CNS 72.3% | SNB-19 CNS 96% | U251 CNS 101% | PC-3 prostate 85.3% | SK-MEL-5 melanoma 95.4% | UACC-62 melanoma 67.1% | LOX IMVI melanoma 72.1% | SK-MEL-28 melanoma 109% | SK-MEL-2 melanoma 96.4% | EKVX NSCLC 85.4% | SN12C renal 91.6% | UO-31 renal 52.2% | TK-10 renal 119% | ACHN renal 82.4% | CAKI-1 renal 63.6% | CCRF-CEM leukemia 97.2% | MOLT-4 leukemia 96.6%

CC(=O)O[C@H]1Cc2c([nH]c3ccccc23)[C@@H](c2ccc(Cl)cc2)N1C(=O)CCNC(C)(C)C
active: SK-MEL-5 melanoma -79.5% | SK-MEL-28 melanoma 8.92%
inactive: HCT-15 colon 69.9% | HT29 colon 29% | SNB-75 CNS 42.6% | SNB-19 CNS 69.3% | U251 CNS 50.6% | PC-3 prostate 36.3% | UACC-62 melanoma 53.1% | LOX IMVI melanoma 25.6% | SK-MEL-2 melanoma 79.4% | EKVX NSCLC 67.2% | SN12C renal 58.4% | UO-31 renal 23.7% | TK-10 renal 94.5% | ACHN renal 64.5% | CAKI-1 renal 63.6% | CCRF-CEM leukemia 41% | MOLT-4 leukemia 28.6%

CCCOc1ccc(/C=N/Nc2cc(C)nc3ccc(Br)cc23)cc1
active: HCT-15 colon -20.9%
inactive: HT29 colon 26.5% | SNB-75 CNS 105% | SNB-19 CNS 101% | U251 CNS 25.7% | PC-3 prostate 87.6% | SK-MEL-5 melanoma 100% | UACC-62 melanoma 96.1% | LOX IMVI melanoma 59.9% | SK-MEL-28 melanoma 102% | SK-MEL-2 melanoma 93% | EKVX NSCLC 81.7% | SN12C renal 84.4% | UO-31 renal 72.6% | TK-10 renal 111% | ACHN renal 97.7% | CAKI-1 renal 91.3% | CCRF-CEM leukemia 28.3% | MOLT-4 leukemia 73.9%

COc1cc2cc(CN3CCN(c4nccc(-c5ccc6ccccc6c5)n4)CC3)c(=O)[nH]c2cc1OC
inactive: HCT-15 colon 21.2% | HT29 colon 69% | SNB-75 CNS 104% | SNB-19 CNS 76.7% | U251 CNS 22.9% | PC-3 prostate 60.7% | SK-MEL-5 melanoma 85.4% | UACC-62 melanoma 95.1% | LOX IMVI melanoma 90.2% | SK-MEL-28 melanoma 102% | SK-MEL-2 melanoma 97.8% | EKVX NSCLC 94.5% | SN12C renal 51.7% | UO-31 renal 74.9% | TK-10 renal 91% | ACHN renal 75.7% | CAKI-1 renal 99.5% | CCRF-CEM leukemia 49.1% | MOLT-4 leukemia 54.1%
